Rows were chosen to be rich in hits. Some 12% of all compounds tested hit in one or more screens of this group.
Sfp PPTase inh – inhibitors of Bacillus subtilis Sfp phosphopantetheinyl transferase; Biochemical Sfp PPTase activity, qHTS; AID 1490; 310,000 tested, 3.5% active; Potency, µM, without a hit: largest response in the series, negative = inhibition, usual class: inhibitors; Q9F4F7;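 also: the enzyme is Sfp with the accession as filed and its product quenches rhodamine fluorescence; 0% = enzyme reaction without inhibitor and -100% = no enzyme wells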
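Compounds were incubated with enzyme (final 15 nM) for 15 min at room temperature before substrate addition started the reaction. Fluorescence at 525 nm excitation, 598 nm emission was recorded immediately and after 30 minutes.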
G9a inh – blocks human histone lysine methyltransferase G9a; Q96KQ7; G9a H3K9 monomethylation, AlphaScreen, 2 h; Potency, µM (series often up to 102 µM), for inactives: top-dose activity, negative = inhibition, hits mostly inhibitors; 350,000 tested, 8.8% active; AID 504332; also: % is scaled to controls: 0 for no effect and ±100 for the full control effect; nearly all actives have a fitted effect of over 75% in size
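Step 1: enzyme (final 20 nM) with compound, 15 min RT. Step 2: substrate peptide 500 nM and SAM 20 uM, 2 h RT. Step 3: anti-H3K9me1 antibody and AlphaScreen beads, 10 min, then plate read.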
JMJD2A Tudor inh – blocks the human JMJD2A Tudor domain. Potency, µM (top dose mostly 114 µM), without a hit: at the highest dose activity change, negative = inhibition, actives largely listed as inhibitors. AID 504339. 390,000 tested, 4.4% active. O75164. AlphaScreen JMJD2A-Tudor / H3K4me3 peptide binding; also: % is scaled to controls: 0 for no effect and ±100 for the full control effect; nearly all actives have a fitted effect of over 50% in size
HP1b binding inh – HP1-beta chromodomain-methylated histone interaction inhibition | AlphaScreen HP1-beta / biotin-H3K9me3 peptide binding | 390,000 tested, 0.56% active | AID 540317 | P83916 | Potency, µM (doses to about 114 µM), for the others: top-dose activity change, negative = inhibition, most hits filed as inhibitors; also: nearly all actives have a fitted effect of over 70% in size
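Compound inhibition of the preformed complex between 50 nM HP1-beta and 50 nM biotinylated H3K9me3 peptide was read by AlphaScreen. Buffer was PBS pH 7.4 with 0.01% Tween-20. Incubations ran 30 min at room temperature, with 10 ug/mL donor/acceptor beads.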
L3MBTL1 inh – blocks human L3MBTL1; 230,000 tested, 0.66% active; Q9Y468; AID 485360; AlphaScreen L3MBTL1–H3K9me1 peptide binding; Potency, µM (highest dose often 57.1 µM), for inactives: at the top dose activity, negative = inhibition, hits mostly inhibitors; also: % is scaled to controls: 0 for no effect and ±100 for the full control effect; nearly all actives have a fitted effect of over 60% in size
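Displacement of a biotinylated histone H3(1-15) peptide monomethylated at Lys9 (75 nM) from L3MBTL1 (50 nM) was measured by AlphaScreen after a 30 min room-temperature compound incubation; cefsulodin titration served as intraplate control.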
BAZ2B block – blocks human BAZ2B. Q9UIF8. AlphaScreen BAZ2B-H3K14Ac peptide displacement. Potency, µM (highest dose often 114 µM), inactives show at the highest dose activity change, negative = inhibition, hits mostly inhibitors. 360,000 tested, 4.4% active; also: % is scaled to controls: 0 for no effect and ±100 for the full control effect; nearly all actives have a fitted effect of over 60% in size
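AlphaScreen displacement of biotin-H3(5-23)K14Ac peptide (50 nM final) from BAZ2B (50 nM final) in PBS pH 7.4, 0.01% Tween-20; complex preformed 30 min RT, then compounds (top 110 uM) 30 min RT, beads 20 min dark.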
Starred values were filed as active, the others as inactive; ? = inconclusive; . = not tested or not shown; ! = repeats disagree; [ ] = another dose, or the depositor's remark. Calls follow the shape of the dose curve; as a rule, active = well fitted curve in the direction sought with a large enough effect; inconclusive = small, poorly fitted or top-dose-only effect, or another doubt; inactive = no such curve, though single readings can be large; an effect the other way counts as inactive or inconclusive. Potency is read from the fitted curve at half-maximal effect.

SMILES	Sfp PPTase inh	G9a inh	JMJD2A Tudor inh	HP1b binding inh	L3MBTL1 inh	BAZ2B block
Cc1nn(Cc2cccc(C(=O)Nc3ccn(Cc4ccccc4F)n3)c2)c(C)c1[N+](=O)[O-]	22.4µM*	27.3%[12.7 µM]	-2.6%	22.7%	.	-33.7%
Cc1c(C)n(CCCN(C)C)c2ncnc(NCc3ccccc3)c12	0.6%	79.4µM*	?	-7.8%	.	-21.0%
Cc1ccc(S(=O)(=O)N2CCC(C(=O)Nc3nnc(-c4ccco4)s3)CC2)cc1	-0.5%	-8.6%[12.7 µM]	-16.0%	-7.0%	.	?
COCCCN1C(=O)c2ccc(C(=O)N3CCN(c4ccc(OC)cc4)CC3)cc2C1=O	16.4%	1.0%[59 µM]	-12.1%	29.0%	.	-19.8%
CC1(C)Cc2c(C#N)c(NCCO)nc(-c3ccco3)c2CO1	15.8µM*	39.8µM*	13.2%	52.7%	9.1%	-1.8%
O=C1N/C(=N\c2ccccn2)SC1Cc1ccc(Cl)cc1 (stereo not given)	22.8%	?	25.1µM*	0.8%	4.6%	-18.2%
COc1ccc(NC(=O)C/C(C)=N/NC(=O)C(=O)NC(C)C)c(OC)c1	-10.5%	.	-14.0%	44.7%	-3.2%	?
CO/N=C(/C(=O)NC1C(=O)N2C(C(=O)O)=C(COC(N)=O)CSC12)c1ccco1 (stereo not given)	-27.1%	-3.3%[2.33 µM]	.	.	.	.
O=C(CSc1nnnn1-c1ccccc1)N1CCNC1=O	2.0%	7.7%	-4.2%	41.7%	.	1.1%
CN1C(=O)N(C)c2cccc3cccc1c23	9.5%	20.1%[2.33 µM]	-20.5%	32.6%	.	4.4%
Cc1cc(C)nc(NC(=O)C2c3ccccc3Oc3ccccc32)n1	16.7%	50.1µM*	-1.3%	52.1%	8.3%	-1.5%
Cc1cc([N+](=O)[O-])nn1CC(=O)Nc1nc2ccccc2s1	16.5%	?	-21.8%	26.5%	22.9%	-21.4%
CCOC(=O)c1cc(S(=O)(=O)N2CCN(c3ccc(F)cc3)CC2)[nH]n1	.	28.2µM*	-21.1%	7.3%[57 µM]	.	?
COc1ccc(/C=C/C(=O)NC(=S)Nc2ccc(S(=O)(=O)Nc3cc(OC)ncn3)cc2)cc1	-9.3%	39.8µM*	-19.6%	7.1%	.	-19.6%
Cc1ccc(NC(=O)c2cc(CN3CCOCC3)on2)cc1Cl	.	0.7%[59 µM]	-6.0%	-1.4%	.	-5.5%
COc1ccc(N=C2SC(C(=O)N3CCN(c4ccc([N+](=O)[O-])cc4)CC3)CC(=O)N2C)cc1 (stereo not given)	-5.2%	.	-12.4%	21.0%	-5.0%	?
COc1ccc(CN2CCC(C(=O)N3CCCC(C)C3)CC2)cc1OC (stereo not given)	3.9%	17.8µM*	17.8µM*	-15.5%	1.0%	50.1µM*
Cc1onc(-c2ccccc2Cl)c1C(=O)O/N=C(\N)c1ccccc1	11.7%	47.4%	7.6%	37.2%	.	3.6%
CCOC(=O)c1c(-c2ccc(C)o2)csc1NC(=S)NC(=O)c1ccc(F)cc1	8.1%	-8.0%[59 µM]	-23.9%	15.4%	-9.2%	-30.5%
CCc1c(-c2ccccc2)nc2ccccc2c1C(=O)NCCc1ccccc1	.	-1.5%[59 µM]	-16.2%	2.1%	.	4.9%
Cn1c(=O)c2[nH]c(N/N=C(/C#N)C(N)=O)nc2n(C)c1=O	56.2µM*	14.1µM*	-19.3%	-3.4%	3.4%	?
CCn1cc(C(=O)O)c(=O)c2cc(F)c(N3CCN(C(=S)NC(=O)c4ccc(Br)cc4)CC3)cc21	3.8%	6.8%	-14.3%[11.4 µM]	-4.8%	10.1%	31.6µM*
COc1cc(/C=C/C(=O)O)cc(S(=O)(=O)Nc2ccc3nc(SC)sc3c2)c1OC	0.0%	39.8µM*	-13.9%	14.4%	-0.9%	.
COC(=O)c1ccc(C2C=C(c3ccc(Cl)cc3)Nc3nc4ccccc4n32)cc1 (stereo not given)	.	?	-28.8%	34.3%	.	0.7%
Cc1ccc(CN2CCN(/N=C/C=C/c3ccccc3[N+](=O)[O-])CC2)cc1	?	20µM*	14.1µM*	17.8µM*	?	20µM*
SMILES	Sfp PPTase inh	G9a inh	JMJD2A Tudor inh	HP1b binding inh	L3MBTL1 inh	BAZ2B block
COc1ccc(NS(=O)(=O)c2ccc(N3CCOCC3)c(NC(=O)C(C)C)c2)cc1	15.3%	-1.4%	-4.4%	22.6%	-1.3%	.
O=C(CNC(=O)N1CC(=O)Nc2ccccc21)Nc1ccc(Cl)cc1	5.0%	.	-13.1%	27.0%	.	-5.5%
CCOC(=O)c1c(NC(=O)C2COc3ccccc3O2)sc2c1CC(C)(C)NC2(C)C (stereo not given)	?	56.2µM*	-28.4%	13.6%	-17.3%	?
CCCCCCCCC1OC1CCCCCCCC(=O)O (stereo not given)	13.0%	.	.	.	.	.
COc1ccc(NC(=O)CN(C)S(=O)(=O)c2ccc3nc(C)sc3c2)cc1	.	4.6%[59 µM]	-15.5%	41.5%	.	-3.3%
COc1ccc(-n2c(O)c(/C=N/NS(=O)(=O)c3cccc([N+](=O)[O-])c3)c3ccccc3c2=O)cc1OC	-14.2%	39.8µM*	?	3.0%	-13.1%	50.1µM*
COc1ccc(OC)c(CCNC(=O)c2nc(-c3ccc(Cl)cc3)n3c2CCCCC3)c1	.	14.1µM*	28.2µM*	-20.8%	.	15.8µM*
CCOC(=O)c1cc(S(=O)(=O)Nc2cc(F)ccc2C)[nH]n1	.	17.8µM*	-28.8%	20.0%[57 µM]	.	?
c1ccc(-c2ccccc2OCCCN2CCCC2)cc1	-61.9%	10µM*	8.91µM*	?	?	?
Cc1cc(OCC(=O)N2CCCCCC2)ccc1[N+](=O)[O-]	11.5%	0.8%[59 µM]	-9.4%	20.6%	10.6%	-5.4%
Cc1ccc(N/N=C2/CCCNC2=O)cc1	0.7%	25.1µM*	?	?	-1.2%	2.1%
CCCCN1/C(=C/c2ccc3ccccc3[n+]2CC)Sc2ccccc21	-16.4%	31.6µM*	31.6µM*	-7.3%	-18.9%	?
CC(=O)c1ccc(C2C=CC(O)C(CO)O2)cc1 (stereo not given)	6.4%	.	.	.	.	.
Cc1ccc2nc(SCC(=O)Nc3ccc(C(N)=O)cc3)[nH]c2c1	7.8%	39.8µM*	-12.4%	?	.	16.2%
COc1ccccc1Nc1nnc(SCC(=O)N2CC(=O)Nc3ccccc32)s1	8.4%	50.1µM*	-17.5%	18.7%	7.7%	-2.2%
COc1ccc(-c2ccc3c(n2)sc2c(=O)[nH]c(=O)[nH]c23)cc1OC	-15.9%	3.55µM*	.	.	-6.6%	-38.5%
O=C(NC(=S)Nc1ccccc1N1CCCC1)c1ccc([N+](=O)[O-])cc1	?	11.2µM*	25.1µM*	22.4µM*	7.08µM*	11.2µM*
Cc1cc(NC(=O)CSc2ncc(C(=O)Nc3ccc(F)cc3)c(=O)n2C)no1	.	3.7%[59 µM]	5.5%	27.3%	.	-1.0%
O=C(CNC(=O)c1ccccc1)OC(C(=O)Nc1ccc2c(c1)OCO2)c1ccccc1 (stereo not given)	.	.	-26.7%	.	.	.
COc1ccc(N=C2C(=S)N(c3ccc(OC)cc3)C(=NS(=O)(=O)c3ccccc3)N2c2ccccc2)cc1	.	.	?	10µM*	.	.
N=C1/C(=C\c2ccc(-c3ccc(C(=O)O)cc3)o2)C(=O)N=C2SC=C(c3ccccc3)N12	31.6µM*	.	14.1µM*	15.8µM*	.	4.47µM*
CCCCN(C(=O)Cc1ccc(S(=O)(=O)N2CCOCC2)s1)c1c(N)n(CCCC)c(=O)[nH]c1=O	.	56.2µM*	-7.6%	28.4%	-7.5%	4.4%
COCCOC(=O)C1=C(C)NC(=O)NC1c1cn(-c2ccccc2)nc1-c1ccccc1 (stereo not given)	.	-3.4%[59 µM]	-14.2%	34.7%	.	1.1%
Cc1cc(C)c(C#N)c(Sc2ccccc2N)n1	-82.6%	7.94µM*	-13.9%	42.0%	6.4%	-23.2%
CN(C)CCCOc1c2ccccc2n(Cc2ccccc2)[n+]1[O-]	8.0%	.	.	.	.	.

Bioassay records from PubChem.
